# Assay outcomes as filed in PubChem.
# PglD DTNB: PglD (C. jejuni) enzyme inhibition | purified PglD enzyme, DTNB colorimetric CoA detection | inhibition, % at 12.5 µM | 0.098% of 360,000 active; in the data active means inhibition above about 16%, passing the limit was not always enough
# NSD2 HMT inh: NSD2 (human) methyltransferase inhibition. NSD2 peptide methylation, AlphaScreen, 120 min. 0.54% of 310,000 active. O96028. inhibition, % at 12.5 µM; in the data active means inhibition above about 50%
# Target sequence (O96028 whole entry, looked up): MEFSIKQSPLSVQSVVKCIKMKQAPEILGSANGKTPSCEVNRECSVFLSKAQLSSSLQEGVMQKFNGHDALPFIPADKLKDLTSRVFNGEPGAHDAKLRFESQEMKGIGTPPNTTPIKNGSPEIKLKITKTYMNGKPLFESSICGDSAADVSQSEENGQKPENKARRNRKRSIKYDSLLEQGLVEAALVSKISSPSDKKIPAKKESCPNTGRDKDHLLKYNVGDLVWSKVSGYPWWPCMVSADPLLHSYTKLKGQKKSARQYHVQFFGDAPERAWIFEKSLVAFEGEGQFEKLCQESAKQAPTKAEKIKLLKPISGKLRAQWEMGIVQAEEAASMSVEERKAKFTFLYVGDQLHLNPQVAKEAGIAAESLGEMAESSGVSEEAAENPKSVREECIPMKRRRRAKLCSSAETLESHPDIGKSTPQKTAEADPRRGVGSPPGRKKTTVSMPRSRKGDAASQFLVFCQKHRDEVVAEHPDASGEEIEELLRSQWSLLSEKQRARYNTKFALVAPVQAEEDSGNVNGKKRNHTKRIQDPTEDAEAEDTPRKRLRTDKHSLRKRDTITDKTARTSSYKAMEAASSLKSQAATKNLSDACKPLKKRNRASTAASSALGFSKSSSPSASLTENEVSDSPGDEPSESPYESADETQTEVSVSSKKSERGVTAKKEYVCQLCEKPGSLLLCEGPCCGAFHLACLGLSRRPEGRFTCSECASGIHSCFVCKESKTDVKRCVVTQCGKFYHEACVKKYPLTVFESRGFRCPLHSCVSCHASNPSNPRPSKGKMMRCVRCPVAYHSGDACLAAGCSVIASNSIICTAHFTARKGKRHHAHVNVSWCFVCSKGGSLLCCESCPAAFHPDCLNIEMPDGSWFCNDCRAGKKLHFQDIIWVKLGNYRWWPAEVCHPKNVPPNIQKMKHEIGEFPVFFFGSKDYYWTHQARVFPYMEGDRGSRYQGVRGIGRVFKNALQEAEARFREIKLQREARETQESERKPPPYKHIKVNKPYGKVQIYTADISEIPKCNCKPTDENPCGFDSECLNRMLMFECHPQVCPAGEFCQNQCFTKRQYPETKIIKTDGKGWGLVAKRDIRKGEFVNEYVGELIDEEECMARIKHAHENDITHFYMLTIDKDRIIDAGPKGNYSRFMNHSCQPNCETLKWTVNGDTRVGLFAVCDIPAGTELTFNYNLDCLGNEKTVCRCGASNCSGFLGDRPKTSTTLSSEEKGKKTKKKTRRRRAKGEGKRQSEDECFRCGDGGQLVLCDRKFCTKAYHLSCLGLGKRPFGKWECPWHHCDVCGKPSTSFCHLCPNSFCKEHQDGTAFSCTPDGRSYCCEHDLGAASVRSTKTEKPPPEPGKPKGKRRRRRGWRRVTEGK
# miR122 inh: blocks miR-122 activity in Huh7 sensor cells | Huh7 miR-122 Renilla luciferase sensor, 48 h; neutral wells = 0, positive control = 100 | activation (reporter increase), % at 12.5 µM | 0.3% of 340,000 active | AID 602342;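 active means mean replicate activation score at least 90 and every replicate individually at or above 90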;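 further: higher luciferase means less miR-122 activity so hits act as miR-122 inhibitors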
# C2C12 statin: suppression of simvastatin myotoxicity; C2C12 myotubes + simvastatin, ATP luminescence, 48 h; scaled: DMSO 0, geranylgeraniol control 100; rescue of ATP level, % at 7.49 µM; 0.78% of 330,000 active;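 active means mean ATP rescue above about 67%, or every replicate alone reaching that limit, limit read from the data, passing the limit was not always enough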;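 further: myotubes were challenged with 10 µM simvastatin during compound exposure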
# Starred values were filed as active, the others as inactive; nt = not tested or not shown; [ ] = remark or other dose. Hits are enriched below; roughly 1.2% of the tested compounds scored in any of these assays.
SMILES,PglD DTNB,NSD2 HMT inh,miR122 inh,C2C12 statin
COC(=O)c1[nH]c2ccc(C)cc2c1NC(=O)CN1CCN(c2ccccc2)CC1,nt,5.8,nt,nt
O=C(COc1ccc(S(=O)(=O)NC2CCCCC2)cc1)NC1CCCC1,-1.6,-6.5,245.1*,6.5
O=C(C[C@H]1C=C[C@@H](NC(=O)Nc2ccc(F)cc2)[C@@H](CO)O1)NCCN1CCCC1,-2.3,nt,1.9[16.7 µM],14.2
COc1ccccc1NC(=O)N1C[C@@H]2[C@H](c3ccccc31)[C@@H](CO)N2C(=O)C1CC1,-3.0,nt,0.0[16.7 µM],12.7
COC(=O)c1cc(S(=O)(=O)NCCc2ccccc2)c[nH]1,7.0,nt,17.8,120.0*
C[C@H]1CCCCO[C@H](CN(C)C(=O)C2CCCCC2)[C@@H](C)CN([C@@H](C)CO)C(=O)c2cc(NC(=O)Cc3ccccc3)ccc2O1,-1.2,nt,-9.9[16.7 µM],80.1*
Cc1cc(-c2n[nH]c(=S)n2N=Cc2cccc(Oc3ccccc3)c2)n[nH]1,nt,19.3,nt,nt
COc1ccc(C(=O)Nc2ccccc2N2CCOCC2)cc1Br,-2.6,-4.4,7.8,117.3*
COCC(=O)Nc1ccc2c(c1)[C@@H]1C[C@@H](CC(=O)NCc3ccccn3)O[C@H](CO)[C@@H]1O2,2.8,nt,0.1[16.7 µM],2.1
COC(=O)c1ccccc1NC1OC(=O)c2ccccc21 (configuration not stated),-3.5,-1.3,-0.5,8.3
O=C(CN1CCN(S(=O)(=O)c2ccc(Cl)cc2)CC1)c1ccc(O)c(O)c1,-2.0,121.3*,-3.3,-1.0
COc1cccc(OC)c1C(=O)n1nc(C)cc1C,-4.7,-0.5,4.2,5.4
O=C1c2ccccc2C(=O)C12OC2c1cccc2ccccc12 (configuration not stated),nt,101.4*,5.9,6.6
CC(C)Cn1c(NCCO)nc2ccccc21,1.4,-0.8,-6.8,93.3*
CC(C)CNC(=O)CN(C1CCCCC1)S(=O)(=O)c1ccccc1,6.0,-2.7,3.3,102.1*
C[C@@H]1CCCCO[C@H](CN(C)Cc2ccc3c(c2)OCO3)[C@H](C)CN([C@H](C)CO)C(=O)c2cc(NS(=O)(=O)c3ccc(F)cc3)ccc2O1,-9.3,nt,-8.2[16.7 µM],nt
CC(C)c1ccc(CNc2nc3nc4c(c(=O)n3[nH]2)CCC4)cc1,3.5,-2.8,-0.1,111.3*
C=CCSc1nc(=O)n2ccccc2n1,3.7,-3.0,-1.0,100.1*
Cc1ccnc(NC(=O)c2cccc(NC(=O)c3ccccc3F)c2)c1,nt,-1.5,nt,nt
Cc1ccc(S(=O)(=O)Nc2cccc(-c3cn4ccsc4n3)c2)cc1,1.2,-6.4,142.3*,7.6
CS(=O)(=O)N1CCSC1c1ccc(Br)cc1 (configuration not stated),-0.2,-2.6,-5.1,6.8
Cc1ccccc1C(=O)NCc1nnc(SCC(=O)N2CCN(c3ccccc3)CC2)n1C,-1.4,-20.8,-3.4,100.8*
COc1ccc(S(=O)(=O)NC2CCCC2)cc1NC(C)=O,5.0,3.4,nt,-3.8
COc1ccc(OC)c(NC(=O)CCN2CCN(c3ccccc3F)CC2)c1,-1.8,-2.1,-3.0,nt
Cc1ccc(N2C(N)=NC(N)=NC2(C)C)c(C)c1,1.6,1.6,-0.3,110.3*
SMILES,PglD DTNB,NSD2 HMT inh,miR122 inh,C2C12 statin
O=C(Nc1c(-c2ccccc2)nc2ccccn12)c1ccco1,-1.2,0.4,-2.9,27.4
C=C[C@@H](OC)[C@H](OC(=O)Nc1ccc(SC)cc1)c1ccc(OCCO)cc1,1.2,nt,nt,nt
COc1ccc(C(=O)c2ccc(OC)cc2O)c(O)c1,1.5,-1.0,1.6,128.3*
CC1(C)CC(=O)c2cnc(NC(=O)CCc3ccccc3)nc2C1,-0.2,0.4,-3.1,92.5*
CCN(CC)C(=O)CSc1nnc([C@H](CCSC)NC(=O)OC(C)(C)C)o1,2.6,-0.5,-9.1,143.2*
O=C(C[C@H]1C[C@H]2c3cc(NC(=O)NC4CCCCC4)ccc3O[C@H]2[C@@H](CO)O1)NCc1ccccc1,-0.1,nt,1.4[16.7 µM],1.0
NC(=O)c1c(NC(=O)c2cccs2)sc2c1CCCCCC2,-2.6,-0.5,-7.4,-39.9
CCN1CCN(C(=O)c2cc3cc4cc(OC)ccc4nc3s2)CC1,1.8,7.6,-1.8,73.0*
COc1ccc(CNS(=O)(=O)c2ccc3c(c2)CCN3C(=O)C2CCC2)cc1,7.3,nt,-4.3,112.8*
CCS(=O)(=O)Nc1ccc2c(c1)C(=O)N(C)[C@H]1CC[C@H](CC(=O)OC)O[C@H]1CO2,0.3,nt,-15.6[16.7 µM],-4.2
O=c1c2ccccc2n(Cc2ccc(F)cc2)c(=O)n1C1CCCC1,2.5,-1.7,-1.4,116.0*
C[C@@H]1CN([C@H](C)CO)C(=O)c2cc(NC(=O)Nc3ccc(F)cc3)ccc2O[C@@H]1CN(C)S(=O)(=O)c1ccccc1,4.3,nt,9.9[16.7 µM],-35.4
CC(C)c1ccc(N(CC(=O)NCCc2ccccc2)C(=O)c2csnn2)cc1,4.8,-3.5,-2.2,80.7*
O=C(Nc1ccc(Cl)cc1C(=O)NCc1cccnc1)c1ccco1,2.9,-2.3,-6.5,4.4
CCN(C[C@H]1[C@H](c2ccccc2)[C@@H](CO)N1C(C)=O)C(=O)c1cccc(F)c1,-1.7,nt,-11.8[16.7 µM],-1.9
O=C(Nc1c(C(=O)N2CCN(c3ccccn3)CC2)oc2ccccc12)c1ccc([N+](=O)[O-])cc1,-2.7,4.1,143.5*,-23.7
COC(=O)C(C)Sc1nc2c(cnn2-c2ccc(F)cc2)c(=O)[nH]1 (configuration not stated),-1.1,-2.1,-2.0,13.8
CCC(=O)Nc1ccc2c(c1)C(=O)N(C)[C@@H]1CC[C@@H](CC(=O)NCc3ccccc3)O[C@@H]1CO2,3.2,nt,-2.7[16.7 µM],-8.1
CCN1/C(=C\C(=S)Nc2ccccc2)Sc2ccccc21,-1.6,7.3,3.1,-28.8
Cc1ccc(Cl)cc1NC(=O)COC(=O)CC1CC2CCC1C2 (configuration not stated),-0.2,-3.9,-7.2,111.5*
CC(C)NC(=O)N(C)C[C@H]1Oc2c(NS(=O)(=O)c3cccs3)cccc2C(=O)N([C@@H](C)CO)C[C@H]1C,nt,nt,2.4[16.7 µM],nt
Cc1cc(NC(=O)COC(=O)C2CCN(S(=O)(=O)c3ccc(Cl)cc3)CC2)no1,-5.6,6.2,1.9,nt
CCn1c(SCC(=O)N2CCCC2)nnc1-c1ccc(N)cc1,7.1,-3.1,-0.3,123.9*
Cc1cc(C)n(CC(O)CN(c2ccccc2)S(=O)(=O)c2ccccc2)n1 (configuration not stated),-11.0,-0.4,5.0,10.3
FC(F)(F)c1nnc2c(Sc3ccccc3)nc3ccc(Cl)cc3n12,-2.9,0.5,307.2*,-29.7
CCOc1ccc(CC(=NCCc2ccccc2)C2=C(O)CC(C)(C)CC2=O)cc1OCC,-1.3,-1.2,-2.8,nt
Cc1nc2ccc(S(=O)(=O)Nc3ccccc3C)cc2s1,nt,6.7,127.5*,-11.5
